Reference: the supplement of paper PMC8728848
The full list was thinned out, with the strongest signals kept by preference.

Key:
Assay in all cases: glycan array binding signal (z-score within array); higher = stronger binding
Conditions in all cases: glycan notation: IUPAC condensed, linker removed; mutation: R186S
[1] = target: Neu5Ac(a2-3)Gal(b1-3)[Neu5Ac(a2-3)Gal(b1-4)]GlcNAc
Procedure, shortened: (§1)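 The binding signal is a Z-score computed within each array. Data were drawn from 3228 arrays in the Consortium for Functional Glycomics database, restricted to those with a known protein sequence. Scores were averaged over arrays of the same protein sequence at different concentrations or buffers, and over linkers, and negative values can be taken as non-binding.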

[2] = target: Neu5Ac(a2-3)Gal(b1-4)[Fuc(a1-3)]GlcNAc(b1-3)GalNAc
Procedure, shortened: as §1

[3] = target: Neu5Ac(a2-3)GalNAc(b1-4)GlcNAc
Procedure, shortened: as §1

[4] = target: Neu5Ac(a2-6)Gal(b1-4)GlcNAc(b1-2)Man(a1-3)[Gal(b1-4)GlcNAc(b1-2)Man(a1-6)]Man(b1-4)GlcNAc(b1-4)GlcNAc
Procedure, shortened: as §1

[5] = target: Neu5Ac(a2-6)Gal(b1-4)GlcNAc(b1-2)Man(a1-3)[Neu5Ac(a2-6)Gal(b1-4)GlcNAc(b1-2)Man(a1-6)]Man(b1-4)GlcNAc(b1-4)GlcNAc
Procedure, shortened: as §1

[6] = target: Neu5Ac(a2-6)Gal(b1-4)GlcNAc(b1-3)Gal(b1-3)GlcNAc
Procedure, shortened: as §1

[7] = target: Neu5Ac(b2-6)Gal(b1-4)GlcNAc
Procedure, shortened: as §1

Neu5Ac(b2-6)GalNAc = target: Neu5Ac(b2-6)GalNAc
Procedure, shortened: as §1

[8] = target: Neu5Ac9Ac(a2-3)Gal(b1-3)GlcNAc
Procedure, shortened: as §1

B1: Gal 3 (Homo sapiens), P17931 (protein)
chain: MADNFSLHDALSGSGNPNPQGWPGAWGNQPAGAGGYPGASYPGAYPGQAPPGAYPGQAPPGAYHGAPGAYPGAPAPGVYPGPPSGPGAYPSSGQPSAPGAYPATGPYGAPAGPLIVPYNLPLPGGVVPRMLITILGTVKPNANILDFQRGNDVAFHFNPRFNENNRRVIVCNTKLDNNWGREESQSVFPFESGKPFKIQVLVEPDHFKVAVNDAHLLQYNHRVKKLNEISKLGISGDIDLTSASYTMI
glycan array binding signal (z-score) [1]: -0.076
glycan array binding signal (z-score) [2]: 0.182
glycan array binding signal (z-score) [3]: -0.062
glycan array binding signal (z-score) [4]: 0.028
glycan array binding signal (z-score) [5]: -0.05
glycan array binding signal (z-score) [6]: -0.061
glycan array binding signal (z-score) [7]: -0.083
glycan array binding signal (z-score) (Neu5Ac(b2-6)GalNAc): -0.023
glycan array binding signal (z-score) [8]: -0.069
